Sampled rows, rich in hits. Any-hit rate of the full collection: about 19%.
Cycloheximide cs: Cycloheximide Counterscreen for Small Molecule Inhibitors of Shiga Toxin; actives 12% (n = 300,000); AID 2314, 2010; cell reporter, cycloheximide protein synthesis inhibition counterscreen; max response, %; in the data active = max response mostly above about 13%, no sharp cut-off; inactive = mostly below about 14%; also: read at 38.3 µM for the half of the compounds with a filed dose
Lassa entry inh: qHTS for Inhibitors of binding or entry into cells for Lassa Virus. AID 540256, 2011. Lassa virus pseudotype entry inhibition, cell reporter. Potency, µM (titrated, usually from 37.9 µM), hits mostly inhibitors. actives 1.2% (n = 300,000); calls by dose curve; tested in HEK293 cells; also: nearly all actives have a fitted effect of over 50% in size
Pf growth 48h: Primary qHTS for delayed death inhibitors of the malarial parasite plastid, 48 hour incubation. actives 5.9% (n = 310,000). P. falciparum luciferase growth in erythrocytes, 48 h. Potency, µM (series often up to 28.7 µM), actives largely listed as inhibitors. AID 504832, 2011
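Erythrocytes infected with P. falciparum carrying an integrated firefly luciferase reporter (2% hematocrit, 0.1% parasitemia final) were exposed to compounds in RPMI 1640 with 0.5% Albumax at 37 C, 5% CO2. Growth inhibition was scored as reduced luminescence.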
Shiga inhibitor: A qHTS for Small Molecule Inhibitors of Shiga Toxin; Vero cells, Shiga toxin protein synthesis inhibition reporter; actives 9.2% (n = 290,000); inhibition, % at 38.7 µM; in the data active = inhibition mostly above about 28%, no sharp cut-off; inactive = mostly below about 43%
Pf growth 96h: Primary qHTS for delayed death inhibitors of the malarial parasite plastid, 96 hour incubation; P. falciparum luciferase reporter growth, 96 h; Potency, µM (titrated, usually from 28.7 µM), hits mostly inhibitors; AID 504834, 2011; actives 6.9% (n = 320,000)
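Plates of compound plus infected erythrocytes (2% hematocrit, 0.05% parasitemia final) incubate 96 hours, 37 C, 5% CO2. Detection reagent added; reduced luminescence from the parasites' luciferase reporter flags inhibition.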
Marburg entry inh: qHTS for inhibitors of binding or entry into cells for Marburg Virus | Marburg virus pseudotyped entry inhibition, cell reporter | Potency, µM (highest dose often 37.8 µM), usual class: inhibitors | actives 1.8% (n = 300,000) | AID 540276, 2011; calls by dose curve; tested in HEK293 cells
Large screens that a line does not name were inactive. Unless noted, calls follow the shape of the dose curve; as a rule, active = well fitted inhibition curve with a large enough effect; inconclusive = small, poorly fitted or top-dose-only effect, or another doubt; inactive = no such curve, though single readings can be large or run the other way.

Cn1c(N)c(C(=O)CSc2nnc(-c3c[nH]c4ccccc34)n2C2CC2)c(=O)[nH]c1=O	Pf growth 48h inconclusive, Pf growth 96h 6.6µM (no result: Cycloheximide cs, Lassa entry inh, Shiga inhibitor, Marburg entry inh)
O=C(Cc1ccc(F)cc1)NCC1CCCO1 (stereo unspecified)	Pf growth 96h inconclusive
CCCNC(=S)N1CCC(NC(=O)c2cccc(C)c2)CC1	none (no result: Shiga inhibitor)
CCOc1ccc(/C=C(\C#N)C(=O)Nc2sc3c(c2C(=O)OC)C(C(=O)OC)CC3)cc1OC (stereo unspecified)	none (no result: Cycloheximide cs, Pf growth 48h, Shiga inhibitor, Pf growth 96h, Marburg entry inh)
CCOC(=O)c1cc2c(=O)n3ccccc3nc2n(Cc2ccco2)c1=NC(=O)c1ccccc1Br	none (no result: Cycloheximide cs, Pf growth 48h, Shiga inhibitor, Pf growth 96h)
COc1cccc(NS(=O)(=O)c2ccc3c(c2)NC(=O)CC(=O)N3)c1	Pf growth 48h inconclusive (no result: Lassa entry inh, Marburg entry inh)
COc1ccc(CNC(=O)[C@H](C)NC(=O)C2CCN(S(=O)(=O)c3ccccc3)CC2)cc1	Pf growth 96h inconclusive (no result: Lassa entry inh, Marburg entry inh)
COc1ccc(NC(=O)/C=C/c2cc(Br)ccc2OC)cc1	none
CCOC(=O)C1(Cc2ccccc2)CCCN(C(=O)C=C(C)C)C1 (stereo unspecified)	Cycloheximide cs 24, Pf growth 48h inconclusive, Shiga inhibitor 86, Marburg entry inh inconclusive
CSc1ccccc1C(=O)C1CCCN(C(=O)c2ccc(N3CCOCC3)cc2)C1 (stereo unspecified)	Cycloheximide cs 17, Shiga inhibitor 34, Pf growth 96h 10µM
CC1CN(c2ccc(C(F)(F)F)cc2[N+](=O)[O-])CCN1S(C)(=O)=O (stereo unspecified)	none
CC(=O)N/N=C(\C)c1cccc(NC(=O)c2cccs2)c1	none
COc1ccc(NC(=O)c2noc3c2CCCCC3)cc1	Cycloheximide cs 42, Shiga inhibitor 83 (no result: Lassa entry inh, Marburg entry inh)
CCCCC(=O)NC(c1ccc(N(C)C)cc1)c1ccc2cccnc2c1O (stereo unspecified)	Lassa entry inh inconclusive, Pf growth 48h inconclusive, Marburg entry inh inconclusive
CCOC(=O)CNC1CC(=O)N(c2ccc(Br)cc2)C1=O (stereo unspecified)	Pf growth 48h inconclusive (no result: Lassa entry inh, Marburg entry inh)
C#CCCc1cscc1/C=[N+](\[O-])c1ccc(C(=O)OCC)cc1	Pf growth 48h 8.3µM, Pf growth 96h inconclusive (no result: Cycloheximide cs, Lassa entry inh, Shiga inhibitor, Marburg entry inh)
CCOC(=O)c1cnc(SCCN2CCOCC2)nc1N	Cycloheximide cs 18.3, Marburg entry inh inconclusive
CCN(CC)c1ccc(CNCCc2ccccc2F)cc1	Lassa entry inh inconclusive, Pf growth 96h 9.3µM, Marburg entry inh inconclusive
CCCCOC1CC(c2ccc(OCc3ccc(OC)cc3)c(OC)c2)N(C)O1 (stereo unspecified)	Cycloheximide cs 24.0, Lassa entry inh inconclusive, Pf growth 48h inconclusive, Shiga inhibitor 85.0, Marburg entry inh inconclusive
COc1cccc(-n2c(Cc3cc(=O)[nH]c(=O)[nH]3)nnc2SCC(=O)N2CCCCC2)c1	none (no result: Lassa entry inh, Pf growth 48h, Marburg entry inh)
CCCc1nc(NCCO)c(C#N)c2c1CCCC2	none
CNC(=O)CN(c1cc(C)ccc1OC)S(=O)(=O)c1ccc(C)cc1	none (no result: Pf growth 96h)
OC(COc1ccc2ccccc2c1Cl)CN1CCOCC1 (stereo unspecified)	Cycloheximide cs 37, Shiga inhibitor 105, Marburg entry inh inconclusive
COc1ccc(CCNC(=O)c2cc3c(=O)n4ccccc4nc3n(CCCN3CCOCC3)c2=N)cc1	Pf growth 48h inconclusive, Pf growth 96h inconclusive (no result: Lassa entry inh, Marburg entry inh)
Cc1nc2ccc(NS(=O)(=O)c3ccc(F)c(F)c3)cc2s1	none (no result: Cycloheximide cs, Lassa entry inh, Shiga inhibitor, Marburg entry inh)
Cc1nn2c(-c3ccccc3)nnc2c2ccccc12	Cycloheximide cs 11, Pf growth 96h inconclusive
CC(=O)Nc1ccc(NC(=O)CN(c2cccc([N+](=O)[O-])c2)S(C)(=O)=O)cc1	none (no result: Lassa entry inh, Marburg entry inh)
COc1ccc(C2c3[nH]c4ccccc4c3CCN2C(=O)c2cn3ccccc3n2)c(F)c1 (stereo unspecified)	Cycloheximide cs 30, Lassa entry inh inconclusive, Pf growth 48h 15µM, Shiga inhibitor 53, Pf growth 96h inconclusive, Marburg entry inh inconclusive
COc1ccc(CCNC(=O)C(=O)c2cn(CC(=O)N3CCOCC3)c3ccccc23)cc1OC	Pf growth 96h inconclusive
CC(C)c1cc(NCC2CCCO2)n2c(nc3ccccc32)c1C#N (stereo unspecified)	Lassa entry inh inconclusive, Pf growth 48h 6.6µM, Marburg entry inh inconclusive (no result: Pf growth 96h)
CCc1c(C)nc2cc(-c3ccc(Cl)cc3)[nH]n2c1=O	Cycloheximide cs 35, Pf growth 48h inconclusive, Shiga inhibitor 35 (no result: Lassa entry inh, Marburg entry inh)
C=CCSc1cc(C)nc2c(-c3ccccc3)cnn12	Cycloheximide cs 63, Shiga inhibitor 80 (no result: Lassa entry inh, Marburg entry inh)
Cc1cc2oc(=O)cc(CN3CCCCC3C)c2cc1Cl (stereo unspecified)	Pf growth 48h inconclusive (no result: Lassa entry inh, Marburg entry inh)
Cc1ccc(N2C(=O)C(CN3CCCC3)C2c2ccccc2)cc1 (stereo unspecified)	Pf growth 48h inconclusive, Pf growth 96h inconclusive, Marburg entry inh inconclusive (no result: Lassa entry inh)
CCOC(=O)C1(CCOc2ccccc2)CCN(Cc2ccc(O)cc2)CC1	Pf growth 48h 13µM (no result: Lassa entry inh, Shiga inhibitor, Marburg entry inh)
O=C(CSc1nnc(Cc2cc(=O)[nH]c(=O)[nH]2)n1-c1ccc(F)cc1)NC1CCCC1	Pf growth 96h 5.9µM (no result: Lassa entry inh, Pf growth 48h, Marburg entry inh)
COc1ccccc1C(c1nnnn1C1CCCC1)N1CCN2CCCC2C1 (stereo unspecified)	Lassa entry inh inconclusive, Pf growth 48h 13µM, Marburg entry inh inconclusive
CCN1CC(CN(C)Cc2cn(-c3ccc(C)cc3)nc2-c2cccc(C)c2)CC1=O (stereo unspecified)	Lassa entry inh inconclusive, Pf growth 48h 10µM, Pf growth 96h inconclusive, Marburg entry inh 11µM
Fc1ccccc1Nc1nc2ccccc2n2nnnc12	Cycloheximide cs 40.5 (no result: Lassa entry inh, Pf growth 48h, Marburg entry inh)
COc1cc(-c2cc(-c3ccccc3)nc(SCC(=O)Nc3nccs3)c2C#N)cc(OC)c1OC	Pf growth 48h 1.2µM, Pf growth 96h inconclusive
Cc1onc(-c2ccccc2Cl)c1C(=O)Nc1ccc(S(=O)(=O)Nc2nccs2)cc1	none
O=C(Nc1ccc(S(=O)(=O)Nc2cnc3ccccc3n2)cc1)c1cc(F)c(F)cc1Cl	none
COc1ccc(/C=C2/CCC(CN3CCOCC3)C2=O)cc1 (stereo unspecified)	Lassa entry inh 13µM, Marburg entry inh inconclusive (no result: Cycloheximide cs, Pf growth 48h, Shiga inhibitor, Pf growth 96h)
Fc1cccc(Nc2nc3ccccc3n3nnnc23)c1	Pf growth 96h 6.57µM (no result: Lassa entry inh, Pf growth 48h, Marburg entry inh)
C#CCn1c(=NC(=O)c2cc(Cl)sc2Cl)sc2cc(S(N)(=O)=O)ccc21	Lassa entry inh inconclusive, Marburg entry inh inconclusive
COc1cc2ccccc2cc1C(=O)Nc1ccc(N2CCN(C)CC2)cc1	Cycloheximide cs 43, Lassa entry inh inconclusive, Pf growth 48h inconclusive, Marburg entry inh inconclusive (no result: Pf growth 96h)
